Assay results taken from PubChem BioAssay AID1159580 (chemical genetic matrix, 2015).
Where “and” joins values, the source holds several entries; their conditions need not be identical. Identical values can stand only once. Among all 5,500 compounds or so, about 2,000 (36%) were called active. Another 18% or so got no clear call; they are omitted. Rule as the data show it: active = normalized growth mostly below about 0.91 (no sharp cut-off); inconclusive = no clear call, values can overlap the other calls; inactive = mostly above about 0.92. This is one part of the list.

Assay: chemical genetic growth profiling, strain panel (AID 1159580);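 also: tested at 20 µM; growth read once vehicle control cultures reached saturation at 30 °C; 1 = growth at the plate median or of vehicle wells; lower values mean less growth of the strain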
Conditions: S. cerevisiae deletion strains, growth OD

Measured: normalized growth

O=C(O[C@@H]1Cc2c(O)cc(O)cc2O[C@@H]1c1ccc(O)c(O)c1)c1cc(O)c(O)c(O)c1
active: locus YBR023C, strain chs3, hits give low values 0.86 | locus YBR231C, strain swc5, hits give low values 0.817 | locus YDL035C, strain GPR1, hits give low values 0.853 | locus YDR069C, strain doa4, hits give low values 0.833 | locus YDR162C, strain NBP2, hits give low values 0.771 | locus YER015W, strain faa2, hits give low values 0.808 | locus YGL173C, strain kem1, hits give low values 0.848 | locus YHR027C, strain rpn1, hits give low values 0.699 | locus YHR142W, strain chs7, hits give low values 0.851 | locus YIL066C, strain RNR3, hits give low values 0.793 | locus YIL073C, strain SPO22, hits give low values 0.665 | locus YJL187C, strain SWE1 (second series), hits give low values 0.854
inactive: locus YAL021C, strain ccr4, hits give low values 0.925 | locus YAL026C, strain drs2, hits give low values 0.923 | locus YAL030W, strain snc1, hits give low values 1.01 | locus YBL061C, strain skt5, hits give low values 0.955 | locus YBR009C, strain hhf1, hits give low values 0.973 | locus YBR021W, strain FUR4, hits give low values 0.999 | locus YBR171W, strain sec66, hits give low values 1.04 | locus YBR229C, strain ROT2, hits give low values 0.987 | locus YBR279W, strain paf1, hits give low values 0.986 | locus YCL011C, strain gbp2, hits give low values 0.961 | locus YCL016C, strain dcc1, hits give low values 0.966 | locus YCL029C, strain bik1, hits give low values 0.975 | locus YCL061C, strain MRC1, hits give low values 0.986 | locus YCL069W, strain vba3, hits give low values 1 | locus YCR088W, strain abp1, hits give low values 1.03 | locus YDL005C, strain med2, hits give low values 1.04 | locus YDL040C, strain nat1, hits give low values 1.03 | locus YDL074C, strain BRE1, hits give low values 0.854 | locus YDL101C, strain DUN1, hits give low values 0.939 | locus YDL185W, strain tfp1, hits give low values 1.01 | locus YDL192W, strain arf1, hits give low values 0.993 | locus YDR001C, strain nth1, hits give low values 1.02 | locus YDR101C, strain arx1, hits give low values 1.01 | locus YDR137W, strain rgp1, hits give low values 0.975 | locus YDR150W, strain NUM1, hits give low values 0.961 | locus YDR159W, strain sac3, hits give low values 1.12 | locus YDR195W, strain ref2 1.1 | locus YDR297W, strain sur2, hits give low values 0.966 | locus YDR318W, strain mcm21, hits give low values 1.02 | locus YDR334W, strain swr1, hits give low values 0.935 | locus YDR335W, strain msn5, hits give low values 0.981 | locus YDR388W, hits give low values 1.01 | locus YDR392W, strain spt3, hits give low values 1.01 | locus YDR502C, strain sam2, hits give low values 1.02 | locus YEL003W, strain gim4, hits give low values 0.981 | locus YEL037C, strain rad23, hits give low values 0.984 | locus YEL061C, strain CIN8 (second series), hits give low values 1.03 | locus YEL061C, strain CIN8, hits give low values 0.947 | locus YER016W, strain bim1, hits give low values 1.03 | locus YER110C, hits give low values 1.03 | locus YER111C, strain swi4, hits give low values 0.986 | locus YER155C, strain BEM2 (second series), hits give low values 1.01 | locus YER155C, strain BEM2, hits give low values 1.04 | locus YER167W, strain BCK2, hits give low values 0.995 | locus YFR010W, strain ubp6, hits give low values 0.961 | locus YGL078C, strain dbp3, hits give low values 1.03 | locus YGL086W, strain mad1, hits give low values 0.954 | locus YGL167C, strain pmr1, hits give low values 1.02 | locus YGL227W, strain vid30, hits give low values 1.05 | locus YGL240W, strain doc1, hits give low values 1.04 | locus YGL248W, strain PDE1, hits give low values 0.941 | locus YGL253W, strain hxk2, hits give low values 0.979 | locus YGR135W, strain pre9, hits give low values 1.02 | locus YGR252W, strain gcn5, hits give low values 1.01 | locus YHR013C, strain ard1, hits give low values 0.852 | locus YHR030C, strain SLT2, hits give low values 0.965 and 0.994 | locus YHR079C, strain IRE1 (second series), hits give low values 1.02 | locus YHR079C, strain IRE1, hits give low values 0.996 | locus YHR094C, strain hxt1, hits give low values 1.03 | locus YHR129C, strain ARP1, hits give low values 0.931 | locus YHR200W, strain rpn10, hits give low values 1 | locus YIL125W, strain kgd1, hits give low values 1 | locus YIR030C, strain dcg1, hits give low values 1.04 | locus YJL092W, strain hpr5, hits give low values 1.04 | locus YJL095W, strain BCK1 (second series), hits give low values 0.997 | locus YJL095W, strain BCK1, hits give low values 0.898 and 0.984 | locus YJL115W, strain asf1, hits give low values 1.03 | locus YJL129C, strain trk1, hits give low values 1.06 | locus YJL134W, strain LCB3, hits give low values 0.98 | locus YJL154C, strain vps35, hits give low values 1.03 | locus YJL164C, strain tpk1, hits give low values 0.966 | locus YJL166W, strain qcr8, hits give low values 0.922 | locus YJL168C, strain set2, hits give low values 1.03 | locus YJL187C, strain SWE1, hits give low values 0.988
